How the values were obtained:
Assay in all cases: log2 ratio of Biotin-Ahx-Ub-VS probe labelling (fragment/DMSO); higher = less target engagement (more negative = stronger competition), active = hit call of the paper (q ≤ 0.05, log2 ratio ≤ -1)
Conditions in all cases: compound concentration: 200 uM; treatment time: 3 h
[1] = target: T1, OTUD6B (UniProt Q8N6M0)
T1 sequence (whole entry): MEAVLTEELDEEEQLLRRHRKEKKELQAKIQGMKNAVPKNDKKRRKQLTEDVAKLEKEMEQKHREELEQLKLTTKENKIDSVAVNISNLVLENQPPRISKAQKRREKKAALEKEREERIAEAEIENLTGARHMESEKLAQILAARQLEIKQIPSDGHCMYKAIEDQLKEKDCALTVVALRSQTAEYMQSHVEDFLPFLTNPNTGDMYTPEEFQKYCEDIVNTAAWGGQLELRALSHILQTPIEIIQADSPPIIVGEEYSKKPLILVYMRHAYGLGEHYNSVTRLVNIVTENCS
Outline: (§1)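 HEK293T lysate, 495 µg per sample in Tris/CHAPS/IGEPAL buffer with protease inhibitors, was treated in triplicate with fragment at 200 µM or vehicle for 3 h and then with Biotin-Ahx-Ub-VS at 0.5 µM final for 1 h. Labelled DUBs were NeutrAvidin-enriched, digested with LysC and trypsin, and run by diaPASEF LC-MS/MS. Spectronaut label-free quantities were global-median-normalised, and values are average log2 fragment/vehicle ratios by unpaired t-test on proteins with ≥2 unique peptides.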

[2] = target: T2, OTUD7B (UniProt Q6GQQ9)
T2 sequence (whole entry): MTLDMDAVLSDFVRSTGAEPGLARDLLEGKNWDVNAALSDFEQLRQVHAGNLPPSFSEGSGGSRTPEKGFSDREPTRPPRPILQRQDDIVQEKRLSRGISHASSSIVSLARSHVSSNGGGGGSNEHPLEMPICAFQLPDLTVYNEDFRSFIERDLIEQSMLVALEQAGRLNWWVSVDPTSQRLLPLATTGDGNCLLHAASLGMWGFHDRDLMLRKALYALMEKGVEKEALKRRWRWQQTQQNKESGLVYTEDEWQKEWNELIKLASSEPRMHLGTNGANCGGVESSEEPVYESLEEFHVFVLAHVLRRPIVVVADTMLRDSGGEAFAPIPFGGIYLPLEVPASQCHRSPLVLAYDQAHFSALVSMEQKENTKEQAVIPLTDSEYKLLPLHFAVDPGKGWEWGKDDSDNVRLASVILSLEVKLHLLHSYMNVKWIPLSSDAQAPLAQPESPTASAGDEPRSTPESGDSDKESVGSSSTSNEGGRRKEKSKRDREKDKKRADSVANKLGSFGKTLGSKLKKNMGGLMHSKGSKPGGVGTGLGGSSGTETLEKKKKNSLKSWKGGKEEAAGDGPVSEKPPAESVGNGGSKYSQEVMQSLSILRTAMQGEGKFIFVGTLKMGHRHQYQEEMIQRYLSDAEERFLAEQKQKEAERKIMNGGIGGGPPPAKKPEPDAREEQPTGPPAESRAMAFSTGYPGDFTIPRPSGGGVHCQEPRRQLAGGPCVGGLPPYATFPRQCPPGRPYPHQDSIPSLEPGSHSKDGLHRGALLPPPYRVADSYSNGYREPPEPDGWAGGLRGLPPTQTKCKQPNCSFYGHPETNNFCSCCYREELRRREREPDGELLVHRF
Outline: as §1

[3] = target: PRPF8 (UniProt Q6P2Q9)
Outline: as §1

[4] = target: T3, PSMD7 (UniProt P51665)
T3 sequence (whole entry): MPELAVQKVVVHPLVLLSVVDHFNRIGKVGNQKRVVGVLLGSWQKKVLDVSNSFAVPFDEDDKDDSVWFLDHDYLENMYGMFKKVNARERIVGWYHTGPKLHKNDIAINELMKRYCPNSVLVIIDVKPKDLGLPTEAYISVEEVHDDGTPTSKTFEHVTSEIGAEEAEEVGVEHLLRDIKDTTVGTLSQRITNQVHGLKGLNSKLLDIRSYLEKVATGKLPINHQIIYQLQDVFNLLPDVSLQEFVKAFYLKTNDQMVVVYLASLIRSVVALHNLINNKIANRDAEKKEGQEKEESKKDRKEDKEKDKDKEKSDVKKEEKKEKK
Outline: as §1

[5] = target: UCHL1 (UniProt P09936)
Outline: as §1

[6] = target: T4, UCHL3 (UniProt P15374)
T4 sequence (whole entry): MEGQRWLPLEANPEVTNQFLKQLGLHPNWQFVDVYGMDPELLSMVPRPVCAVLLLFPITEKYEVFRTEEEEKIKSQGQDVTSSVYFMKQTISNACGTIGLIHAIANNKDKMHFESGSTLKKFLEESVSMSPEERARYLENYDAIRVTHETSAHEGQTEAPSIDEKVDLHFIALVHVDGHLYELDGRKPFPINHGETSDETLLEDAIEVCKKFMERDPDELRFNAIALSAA
Outline: as §1

[7] = target: T5, UCHL5 (UniProt Q9Y5K5)
T5 sequence (whole entry): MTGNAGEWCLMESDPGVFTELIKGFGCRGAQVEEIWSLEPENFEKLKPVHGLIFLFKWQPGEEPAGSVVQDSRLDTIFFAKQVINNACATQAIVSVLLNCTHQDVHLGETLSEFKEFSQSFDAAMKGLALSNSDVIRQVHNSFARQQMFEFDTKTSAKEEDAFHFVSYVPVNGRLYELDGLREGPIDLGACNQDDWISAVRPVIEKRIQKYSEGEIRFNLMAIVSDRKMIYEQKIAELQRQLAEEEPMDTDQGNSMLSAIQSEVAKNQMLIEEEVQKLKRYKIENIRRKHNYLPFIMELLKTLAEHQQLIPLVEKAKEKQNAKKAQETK
Outline: as §1

[8] = target: USP10 (UniProt Q14694)
Outline: as §1

[9] = target: T6, USP15 (UniProt Q9Y4E8)
T6 sequence (whole entry): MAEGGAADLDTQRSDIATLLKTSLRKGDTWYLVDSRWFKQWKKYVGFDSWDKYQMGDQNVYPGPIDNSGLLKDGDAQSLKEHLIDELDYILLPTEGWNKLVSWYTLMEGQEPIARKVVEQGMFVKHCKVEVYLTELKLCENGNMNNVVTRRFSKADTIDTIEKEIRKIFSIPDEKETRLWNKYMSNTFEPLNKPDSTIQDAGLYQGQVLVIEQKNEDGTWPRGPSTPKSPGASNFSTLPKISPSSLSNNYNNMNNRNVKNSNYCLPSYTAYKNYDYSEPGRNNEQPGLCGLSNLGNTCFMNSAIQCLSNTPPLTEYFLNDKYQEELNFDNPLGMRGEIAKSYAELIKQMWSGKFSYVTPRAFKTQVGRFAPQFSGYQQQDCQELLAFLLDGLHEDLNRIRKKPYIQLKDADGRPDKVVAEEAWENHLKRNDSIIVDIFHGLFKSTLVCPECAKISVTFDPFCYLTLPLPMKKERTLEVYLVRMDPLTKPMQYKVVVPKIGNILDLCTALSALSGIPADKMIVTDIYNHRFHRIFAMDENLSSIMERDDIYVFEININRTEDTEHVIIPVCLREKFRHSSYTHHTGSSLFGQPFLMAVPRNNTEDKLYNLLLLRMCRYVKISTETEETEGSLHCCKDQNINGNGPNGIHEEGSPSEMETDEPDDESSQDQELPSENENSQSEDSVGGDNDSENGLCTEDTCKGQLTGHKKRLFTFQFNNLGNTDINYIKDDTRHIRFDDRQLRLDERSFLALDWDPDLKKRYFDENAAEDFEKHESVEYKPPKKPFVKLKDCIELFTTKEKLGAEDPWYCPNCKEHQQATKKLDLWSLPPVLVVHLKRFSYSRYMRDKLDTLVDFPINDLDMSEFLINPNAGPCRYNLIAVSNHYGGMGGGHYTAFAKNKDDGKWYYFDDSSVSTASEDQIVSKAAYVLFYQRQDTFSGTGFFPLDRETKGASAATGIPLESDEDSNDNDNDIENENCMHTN
Outline: as §1

[10] = target: USP16 (UniProt Q9Y5T5)
Outline: as §1

Measured: log2 ratio of Biotin-Ahx-Ub-VS probe labelling

Sequence of USP16 (Q9Y5T5 whole entry, looked up): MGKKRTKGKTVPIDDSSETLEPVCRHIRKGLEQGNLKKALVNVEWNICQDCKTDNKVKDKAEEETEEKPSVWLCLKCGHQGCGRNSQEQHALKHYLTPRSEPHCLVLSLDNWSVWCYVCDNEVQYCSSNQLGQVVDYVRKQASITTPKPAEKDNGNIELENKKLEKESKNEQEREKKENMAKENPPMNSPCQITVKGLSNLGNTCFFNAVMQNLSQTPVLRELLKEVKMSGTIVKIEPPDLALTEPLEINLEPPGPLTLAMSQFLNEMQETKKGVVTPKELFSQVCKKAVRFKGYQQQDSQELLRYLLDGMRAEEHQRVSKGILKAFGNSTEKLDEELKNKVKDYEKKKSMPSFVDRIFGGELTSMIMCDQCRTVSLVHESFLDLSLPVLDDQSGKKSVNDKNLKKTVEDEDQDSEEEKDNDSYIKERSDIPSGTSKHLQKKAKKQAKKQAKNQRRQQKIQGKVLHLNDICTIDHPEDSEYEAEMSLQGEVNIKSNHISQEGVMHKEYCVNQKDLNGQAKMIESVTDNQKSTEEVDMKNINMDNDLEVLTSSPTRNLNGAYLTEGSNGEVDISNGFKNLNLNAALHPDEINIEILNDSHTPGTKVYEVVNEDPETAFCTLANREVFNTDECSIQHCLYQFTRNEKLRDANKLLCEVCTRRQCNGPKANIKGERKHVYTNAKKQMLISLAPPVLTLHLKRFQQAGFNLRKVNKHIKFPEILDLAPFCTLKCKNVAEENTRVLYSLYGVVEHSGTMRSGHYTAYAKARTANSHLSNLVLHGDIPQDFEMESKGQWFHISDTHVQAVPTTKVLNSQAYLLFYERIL
Sequence of USP10 (Q14694 whole entry): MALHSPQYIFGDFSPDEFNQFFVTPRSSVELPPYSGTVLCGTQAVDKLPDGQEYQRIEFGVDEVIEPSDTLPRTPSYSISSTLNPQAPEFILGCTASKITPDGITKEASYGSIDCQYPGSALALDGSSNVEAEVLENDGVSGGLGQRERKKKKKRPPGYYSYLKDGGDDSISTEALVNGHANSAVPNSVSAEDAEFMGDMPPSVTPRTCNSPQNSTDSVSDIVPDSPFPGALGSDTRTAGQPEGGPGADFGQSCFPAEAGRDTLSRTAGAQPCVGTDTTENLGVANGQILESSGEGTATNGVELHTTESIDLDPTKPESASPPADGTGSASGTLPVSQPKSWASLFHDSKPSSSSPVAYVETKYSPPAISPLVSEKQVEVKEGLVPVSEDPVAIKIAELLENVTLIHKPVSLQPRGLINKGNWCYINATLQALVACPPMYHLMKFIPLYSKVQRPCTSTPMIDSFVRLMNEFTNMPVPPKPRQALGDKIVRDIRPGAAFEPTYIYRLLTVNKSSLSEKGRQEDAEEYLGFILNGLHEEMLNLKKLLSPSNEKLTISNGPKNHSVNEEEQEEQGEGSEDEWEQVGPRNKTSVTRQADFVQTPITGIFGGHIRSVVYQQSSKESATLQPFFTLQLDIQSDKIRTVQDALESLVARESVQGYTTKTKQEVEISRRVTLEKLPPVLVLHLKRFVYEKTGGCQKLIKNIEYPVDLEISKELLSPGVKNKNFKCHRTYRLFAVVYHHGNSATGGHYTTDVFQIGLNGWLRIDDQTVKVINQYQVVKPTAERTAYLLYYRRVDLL
Sequence of UCHL1 (P09936 whole entry, looked up): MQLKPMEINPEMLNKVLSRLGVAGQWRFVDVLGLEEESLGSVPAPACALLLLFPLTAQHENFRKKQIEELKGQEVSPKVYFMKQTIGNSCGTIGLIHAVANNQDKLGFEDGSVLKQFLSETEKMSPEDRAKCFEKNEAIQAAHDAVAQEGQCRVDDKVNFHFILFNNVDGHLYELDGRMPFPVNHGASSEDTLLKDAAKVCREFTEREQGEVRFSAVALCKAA

CC(NC(=O)CCl)c1cccc(Cl)c1 (stereo not given)
active: [2] -1.21 | [5] -1.58
inactive: [1] -0.345 | [3] -0.202 | [4] -0.316 | [6] -0.204 | [7] -0.426 | [8] -0.136 | [9] -0.301 | [10] 0.118

Reference: the supplement of paper PMC11732987, “Enantioselective OTUD7B fragment discovery through chemoproteomics screening and high-throughput optimisation” (Communications Chemistry, 2025)
